Assay [1] addresses Cell division control protein 42 homolog (Homo sapiens) (UniProt P60953). The experiment in a line: activated mutant Cdc42 GTP-binding inhibitors, dose response, biochemical, multiplex bead flow cytometry, Bodipy-FL-GTP (AID 1333). A general note: Flow cytometry measures light scatter and fluorescence of single cells or particles in a stream.
For assay [2] the target is unchanged. The experiment in a line: wildtype Cdc42 GTP-binding inhibitors, dose response, biochemical, multiplex bead flow cytometry, Bodipy-FL-GTP (AID 1334;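 active = fitted half-maximal concentration within the tested range, moderate curve steepness, significant signal drop, and little compound fluorescence or bead-linkage interference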). The following applies: bead-based flow cytometry, Bodipy-FL-GTP binding to GST-Cdc42; at 100 µM (top of the series) unless noted.
Assay [3] deals with GTPase HRas (Homo sapiens) (UniProt P01112). Nature of the assay: inhibitors of GTP binding to wildtype Ras, dose response, biochemical, multiplex bead flow cytometry (AID 1335;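 active = fitted half-maximal concentration within 10 nM to 100 µM, steepness 0.5 to 2, significant signal drop, low assay interference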). The following applies: bead-based flow cytometry, Bodipy-GTP binding to GST-Ras; at 100 µM (top of the series) unless noted.
Sequence of GTPase HRas (Homo sapiens) (P01112 whole entry, looked up): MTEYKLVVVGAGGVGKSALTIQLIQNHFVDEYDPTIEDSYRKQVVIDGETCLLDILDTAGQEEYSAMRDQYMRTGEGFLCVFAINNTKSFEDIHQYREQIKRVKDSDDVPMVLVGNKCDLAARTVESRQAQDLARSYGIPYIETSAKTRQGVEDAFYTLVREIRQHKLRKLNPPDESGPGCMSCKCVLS
The test system of assay [4] is Ras-related protein Rab-7a (dog), GTP binding. Nature of the assay: Rab7 GTP binding inhibitors, potency, dose response, biochemical, wildtype, multiplex bead flow cytometry (AID 1336; call rule not given here).
The target in assay [5] is Ras-related C3 botulinum toxin substrate 1 (Homo sapiens) (UniProt P63000). Nature of the assay: wildtype Rac1 GTP binding inhibitors, dose response, biochemical, multiplex bead flow cytometry (AID 1340;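 active = dose curve with midpoint inside tested range, moderate steepness, plateau gap beyond fit error, low compound glow and bead-link interference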). The following applies: GST-Rac1 beads, Bodipy-FL-GTP binding; at 100 µM (top of the series) unless noted.
The target in assay [6] is GTPase HRas (Homo sapiens) (UniProt P01112). The experiment in a line: activated Ras mutant GTP binding inhibitors, dose response, biochemical, multiplex bead flow cytometry (AID 1341;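 active = dose-response curve with midpoint inside the tested range, moderate steepness, significant amplitude and little compound fluorescence or bead-attachment interference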;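 also: GST-tagged constitutively activated Ras mutant immobilized on beads and multiplexed with other GTPases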).

For part of these data: Entries with a potency or affinity are not part of this list. Activity calls are given as the source filed them.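 The calls were made as follows, unless noted: active = fitted half-maximal concentration within the tested dose range, moderate curve steepness, a statistically real signal drop, and little compound fluorescence or tag-binding interference; inactive = the rest.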

Sequence of Cell division control protein 42 homolog (Homo sapiens) (P60953 whole entry, looked up): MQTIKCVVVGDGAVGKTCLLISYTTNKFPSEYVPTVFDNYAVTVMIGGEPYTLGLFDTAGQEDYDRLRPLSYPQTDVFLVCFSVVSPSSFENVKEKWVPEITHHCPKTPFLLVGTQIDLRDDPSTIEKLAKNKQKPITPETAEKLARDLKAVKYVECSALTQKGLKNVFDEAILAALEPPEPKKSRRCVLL

`Cc1ccc(Nc2c(F)c(F)c(F)c(F)c2C(=O)O)c(C)c1`: the compound was called inactive in assay [1], in assay [4] and in assay [6]. Further, the fluorescence, percent of control (lower = inhibition) in assay [2] was 92.8%. The compound further registered a GTP binding, percent of control in assay [3] of 109%. Besides, the GTP binding signal, raw median fluorescence (lower = inhibition) (MCF (arbitrary fluorescence units)) in assay [5] stood at 75.2.
Take `Cc1ccc(/C=C/C(=O)c2ccccc(=O)c2O)cc1C`: the result in assay [1], in assay [4] and in assay [6] was inactive. Besides, in assay [2], the fluorescence, percent of control (lower = inhibition) stood at 37.3%. Moreover, the GTP binding, percent of control in assay [3] was 81.8%. In assay [5], this compound returned a GTP binding signal, raw median fluorescence (lower = inhibition) (MCF (arbitrary fluorescence units)) of 245.
As to `N#CC(c1ccc(Cl)nn1)c1ccc(Cl)cc1Cl` (stereo not given), the compound was called inactive in assay [1], in assay [4] and in assay [6]. For the same compound, the fluorescence, percent of control (lower = inhibition) in assay [2] stood at 34.5%. The same compound registered a GTP binding, percent of control in assay [3] of 77.7%. The GTP binding signal, raw median fluorescence (lower = inhibition) (MCF (arbitrary fluorescence units)) in assay [5] stood at 263.
As to `CN(/N=C/c1ccc(Br)o1)C1=NS(=O)(=O)c2ccccc21`, the outcome in assay [1], in assay [4] and in assay [6] was inactive. The fluorescence, percent of control (lower = inhibition) in assay [2] was found to be 32.2%. Further, the GTP binding, percent of control in assay [3] was determined as 69.7%. This compound gave a GTP binding signal, raw median fluorescence (lower = inhibition) (MCF (arbitrary fluorescence units)) in assay [5] of 185.
Take `Cc1ccc(-n2nc3c(SCCN4CCOCC4)nnc(C)c3c2C)cc1`: the result in assay [1], in assay [4] and in assay [6] was inactive. Besides, the fluorescence, percent of control (lower = inhibition) in assay [2] is 49%. Also, in assay [3], the GTP binding, percent of control was determined as 64.6%. In assay [5], this compound had a GTP binding signal, raw median fluorescence (lower = inhibition) (MCF (arbitrary fluorescence units)) of 194.
Consider `N#Cc1c2nc3ccccc3nc2n2cc(NC(=O)c3ccc(F)cc3)ccc12`, for which the outcome in assay [1], in assay [4] and in assay [6] was inactive. In assay [2], this compound came in with a fluorescence, percent of control (lower = inhibition) of 49.3%. Besides, the GTP binding, percent of control in assay [3] was found to be 64.8%. Moreover, the GTP binding signal, raw median fluorescence (lower = inhibition) (MCF (arbitrary fluorescence units)) in assay [5] was determined as 158.
As to `Cc1cc(C)nc(Nc2nc(=O)c3ccccc3s2)n1`, the compound was called inactive in assay [1], in assay [4] and in assay [6]. This compound also displayed a fluorescence, percent of control (lower = inhibition) in assay [2] of 50.5%. The same compound came in with a GTP binding, percent of control in assay [3] of 61.9%. The compound also had a GTP binding signal, raw median fluorescence (lower = inhibition) (MCF (arbitrary fluorescence units)) in assay [5] of 205.
Consider `Cc1ccccc1C(=O)Nc1cccc(C(=O)N/N=C/c2cc(Cl)cc([N+](=O)[O-])c2O)c1`, for which the result in assay [1], in assay [4] and in assay [6] was inactive. This compound yielded a fluorescence, percent of control (lower = inhibition) in assay [2] of 25.1%. Moreover, the GTP binding, percent of control in assay [3] is 74.6%. The GTP binding signal, raw median fluorescence (lower = inhibition) (MCF (arbitrary fluorescence units)) in assay [5] is 191.
Turning to `COc1ccc(-c2c3c(nc4sc5c(=O)[nH]c(C)nc5c24)CCC3)cc1`, the compound was called inactive in assay [1], in assay [4] and in assay [6]. The same compound showed a fluorescence, percent of control (lower = inhibition) in assay [2] of 38.2%. In assay [3], this compound came in with a GTP binding, percent of control of 49.1%. The same compound returned a GTP binding signal, raw median fluorescence (lower = inhibition) (MCF (arbitrary fluorescence units)) in assay [5] of 153.
`O=C(Nc1ccccc1F)c1ccccc1-c1ccccc1`: the compound was called inactive in assay [1], in assay [4] and in assay [6]. The fluorescence, percent of control (lower = inhibition) in assay [2] amounted to 47.5%. Also, the GTP binding, percent of control in assay [3] is 60.2%. In addition, the GTP binding signal, raw median fluorescence (lower = inhibition) (MCF (arbitrary fluorescence units)) in assay [5] is 203.
For `COc1ccc(C(=O)N/N=c2\oc3ccccc3cc2C(N)=O)cc1`, the call in assay [1], in assay [4] and in assay [6] was inactive. Moreover, in assay [2], the fluorescence, percent of control (lower = inhibition) was 36.1%. The GTP binding, percent of control in assay [3] worked out at 82.6%. Further, the GTP binding signal, raw median fluorescence (lower = inhibition) (MCF (arbitrary fluorescence units)) in assay [5] was 207.
Turning to `COc1ccccc1OCCSc1nc2ccccc2n1CC(=O)O`, the outcome in assay [1], in assay [4] and in assay [6] was inactive. In assay [2], this compound came in with a fluorescence, percent of control (lower = inhibition) of 62.3%. Besides, the GTP binding, percent of control in assay [3] amounted to 87.1%. The GTP binding signal, raw median fluorescence (lower = inhibition) (MCF (arbitrary fluorescence units)) in assay [5] worked out at 33.6.
With `O=C(Nc1nc(-c2ccc(S(=O)(=O)N3CCCC3)cc2)cs1)c1cccs1`, the outcome in assay [1], in assay [4] and in assay [6] was inactive. The fluorescence, percent of control (lower = inhibition) in assay [2] was found to be 83.9%. For the same compound, the GTP binding, percent of control in assay [3] amounted to 135%. Also, the GTP binding signal, raw median fluorescence (lower = inhibition) (MCF (arbitrary fluorescence units)) in assay [5] was 164.
For the compound `NC(=S)N=Nc1c(O)[nH]c2c(Br)cc(Br)cc12`, the result in assay [1], in assay [4] and in assay [6] was inactive. In assay [2], this compound had a fluorescence, percent of control (lower = inhibition) of 32.3%. For the same compound, in assay [3], the GTP binding, percent of control was 73%. Besides, the GTP binding signal, raw median fluorescence (lower = inhibition) (MCF (arbitrary fluorescence units)) in assay [5] was 198.
Regarding `Cc1cccc(OCCn2c(SCCC(=O)O)nc3ccccc32)c1`, the call in assay [1], in assay [4] and in assay [6] was inactive. Also, the fluorescence, percent of control (lower = inhibition) in assay [2] turned out to be 58%. This compound returned a GTP binding, percent of control in assay [3] of 85.4%. The GTP binding signal, raw median fluorescence (lower = inhibition) (MCF (arbitrary fluorescence units)) in assay [5] was found to be 28.9.

The values above are taken from PubChem BioAssay.
